Here are results for 40 compounds from ChEMBL document CHEMBL3433997, “St. Jude Leishmania screening dataset” (2016).

For the test, the target named is Glucose transporter (Leishmania mexicana) (UniProt O61059). As to the kind of experiment: ST_JUDE_LEISH: Cytotoxicity at 2uM final concentration against transgenic Leishmania Mexicana promastigotes LmGT2 that are glucose transport deficient and complemented with the L. Mexicana glucose transporter 2. Activity is measured by DNA content using SYBR green in vitro. The test is classed as functional.
As for `COc1ccc(NC(=O)c2ccc(-c3cccc(OCc4ccccc4)c3)cc2)cc1N1CCN(C)CC1`, the inhibition (usually the change of the read-out against control, counted positive when it falls) was -0.95%. With `CCCCc1ccc(CCNCCCCCCNCCc2ccc(O)c(O)c2)cc1` the figure was -1.2%; with `Clc1cc(Br)ccc1-c1ccc(CNCC2CCNCC2)o1`, 1.69%.

Turning to `COc1ccc2nc3cc(Cl)ccc3c(NCCCCN)c2c1`, the inhibition was 0.04%. Then `COc1ccccc1CCNc1nccc(N[C@@H](Cc2ccccc2)C(=O)NCc2cccs2)n1`, with -0.08%; and `COc1ccc(-c2cc3nc4c(c(NCCCn5ccnc5)n3n2)CCCC4)cc1`, with 2.25%; and `COCCNCc1ccc(-c2ccc3c(Nc4ccc(Cl)cc4F)ccnc3c2)o1`, with 4.33%. With `O=C(Cc1c[nH]cn1)Nc1ccc(-c2ccc(-c3nc4cc(C(F)(F)F)ccc4[nH]3)s2)cc1` the figure was -0.01%; with `C=CC[C@H](C[C@H](O)[C@H](Cc1ccccc1)NC(=O)c1ccc(-n2cccn2)cc1)C(=O)NC1CCCCC1`, 9.59%. For the compound `FC(F)(F)c1cccc(-c2cc(NCCCn3ccnc3)nc(-c3ccncc3)n2)c1`, the inhibition is -0.33%. Then `Cc1ccc(-c2ccc(Cl)cc2Oc2cnc(N)nc2N)o1`, with 0.26%; and `Cc1cccc(-c2nc(Nc3ccncc3)c3ccc([N+](=O)[O-])cc3n2)n1`, with 3.86%; and `COc1ccccc1NC(=O)CSc1nc2cccnc2n1-c1ccccc1OC`, with 0.14%.

For `Cc1cc(N2C(N)=NC(N)=NC2(C)C)ccc1Cl`, the inhibition is -0.97%. Then `C=C(C)COc1ccc(-c2n[nH]c(C(F)(F)F)c2-c2ccccc2OC)c(O)c1`, with 6.48%; and `COc1ccc(-c2cccc(NC(=O)c3cccc(Cl)c3)c2)cc1CN1CCCC1`, with -1.22%; and `c1ccc(Oc2ccc(Nc3ccnc4cc(-c5csc(CNCCN6CCOCC6)n5)ccc34)cc2)cc1`, with -0.68%. For the compound `COc1ccc(CCNc2nc(N)c3cc(OC)c(OC)cc3n2)cc1`, the inhibition was found to be 1.41%.

Turning to `COc1ccc(C=NN=c2cc[nH]c3ccccc23)c2ccccc12`, the inhibition stood at 5.88%. In the case of `CC(CCCCC(=O)Nc1ccc(CC(C)NCCc2cccc(Cl)c2)cc1)NCCc1cccc(Cl)c1` (stereo not given), the inhibition was -1.1%. With `CCn1c(-c2nonc2N)nc2c(-c3cc4ccccc4s3)ncc(C(=O)N3CCC(N)C3)c21` (stereo not given) the figure was 10.9%.

With `C=C1N(C)c2cc([N+](=O)[O-])c(N)cc2C1(C)C`, the inhibition was -1.11%. `c1cc2[nH]c(CCCCCc3nc4cc(C5=N[C@@H]6CCCC[C@@H]6N5)ccc4[nH]3)nc2cc1C1=N[C@@H]2CCCC[C@@H]2N1`: the inhibition was determined as 1.81%.

Regarding `Cc1cc(-c2cccc(CNC3CCN(C)CC3)c2)ccc1S(=O)(=O)NC1CCC1`, the inhibition worked out at 0.45%. Consider `COCCNCc1ccc(-c2ccc(CNc3ccc4ncccc4c3)cc2)cc1`, for which the inhibition is 1.36%.

As for `CCOC(=O)c1c(CCc2ccc(C(F)(F)F)cc2)nc2c(c1-c1ccc(C(=O)N[C@@H](C)c3ccncc3)cc1)C(=O)N1CCC[C@@H]21`, the inhibition is 0.48%. With `Fc1ccc2[nH]c(-c3cccc(-c4ccc(CN5CCCCC5)cc4)c3)nc2c1` the figure was 2.43%. Then `CCN(CC)CCN(Cc1ccc(-c2ccc(C(F)(F)F)cc2)cc1)C(=O)c1c[nH]c2ccc(Br)cc12`, with 2.1%; and `N#Cc1ccc(N[C@@H](CC2CCCCC2)C(=O)N[C@@H]2CCCc3ccccc32)c2ccccc12`, with 0.82%. With `O=C(Nc1cccc(F)c1)c1ccc(C(=O)NC2CCN(CC3CCCCC3)CC2)cc1` the figure was 1.84%; with `CNC(=O)C1Cc2c([nH]c3cc(Cl)ccc23)C2(CCN(CCc3ccccc3)CC2)N1` (stereo not given), 1.5%; with `Cc1nc(C)c(-c2ccc(Oc3cc(Cl)cc(Cl)c3)cc2)c(O)c1Br`, -1.58%.

In the case of `Cc1cccc2nc(-c3cccc(-c4cccc(CNCCc5cccn5C)c4)c3)[nH]c12`, the inhibition was -0.27%. For the compound `C=CCOC(=O)N1CCC(CNCc2ccc(-c3cccc(-c4nc5cccc(C)c5[nH]4)c3)cc2)C1` (stereo not given), the inhibition was -2.77%. Then `N#Cc1cccc(-c2nc(NCc3cccc(C(F)(F)F)c3)nn2-c2cccc(C(F)(F)F)c2)c1`, with -0.56%; and `Cc1cc(N(C)CCN(C)C)nc(Nc2ccc(Br)cc2)n1`, with 2.53%; and `Cc1cccc(C(=O)N2CCN(Cc3cccc(NC(=O)c4cccs4)c3)CC2)c1`, with 7.07%. Take `Cc1noc(C)c1-c1ccc(C(=C2CCCCCCC2)c2ccc(O)cc2)cc1`: the inhibition is 5.39%. Take `CCCc1ccc(C2CCN(CCCCNC(=O)c3ccc(NC(=O)c4ccc(Cl)cc4)cc3)CC2)cc1`: the inhibition was 0.1%. With `CN1CCN(c2ccnc3ccc(NC(=O)Nc4cccc5ccccc45)cc23)CC1` the figure was 1.87%.
